# Measurements taken from PubChem BioAssay (EPA / NIEHS).
# Records with an inconclusive call do not appear. Activity calls are given as the source filed them. How the source made its calls: active means hit-call score of the fitted dose curve at least 0.9, where 1 is the maximum; inconclusive means response in the unintended direction; inactive means score below 0.9.
# How the values were obtained:
# [1] = test system: guinea pig Leukotriene B4 Receptor (LTB4), gene 100379538; assay: NVS_GPCR_gLTB4: NovaScreen (NVS) G Protein-Coupled Receptor Assay for guinea pig Leukotriene B4 Receptor (LTB4) (AID 2283247)
# Outline: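 Membranes from guinea pig spleen incubated 2 h with radioligand and compound; bound counts measured by filtration and scintillation. Screened first at 25 uM in duplicate, then actives titrated to a 50 uM top concentration relative to DMSO.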
# [2] = target: human Serotonin, 5-Hydroxytryptamine Receptor 2A (5HT2A), HTR2A (gene 3356) (UniProt P28223); assay: NVS_GPCR_h5HT2A: NovaScreen (NVS) G Protein-Coupled Receptor Assay for human Serotonin, 5-Hydroxytryptamine Receptor 2A (5HT2A) (AID 2283249)
# Outline: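 Radioligand displacement on human cortex tissue extract, counted by filtration and scintillation 1.5 h post-dosing. Initial single-concentration screen at 25 uM in duplicate, concentration series in follow-up; DMSO as baseline.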
# [3] = test system: guinea pig Muscarinic, Peripheral (Mperiperal) Receptor, Non-selective Binding, gene 100379235; assay: NVS_GPCR_gMPeripheral_NonSelective: NovaScreen (NVS) G Protein-Coupled Receptor Assay for guinea pig Muscarinic, Peripheral (Mperiperal) Receptor, Non-selective Binding (AID 2283250)
# Outline: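 Screened in duplicate at 25 uM, hits retested in concentration series to 50 uM max, using bladder membrane radioligand displacement from guinea pig. Filtration and scintillation counting 1 h post-dose, fitted relative to DMSO.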
# [4] = target: human Serotonin, 5-Hydroxytryptamine Receptor 5A (5HT5A), HTR5A (gene 3361) (UniProt P47898); assay: NVS_GPCR_h5HT5A: NovaScreen (NVS) G Protein-Coupled Receptor Assay for human Serotonin, 5-Hydroxytryptamine Receptor 5A (5HT5A) (AID 2283251)
# Outline: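 Membranes from HEK293 cells, radioligand binding read by filtration and scintillation after 1 h. Single-concentration duplicate testing at 25 uM, then concentration-response for actives; positive-direction fitting relative to DMSO.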
# [5] = target: guinea pig Opioid, Kappa 1 Receptor (OpiateK), OPRK1 (gene 100135587) (UniProt P41144); assay: NVS_GPCR_gOpiateK: NovaScreen (NVS) G Protein-Coupled Receptor Assay for guinea pig Opioid, Kappa 1 Receptor (OpiateK) (AID 2283252);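 further: radioligand displacement from kappa opioid receptor in guinea pig cerebellar membranes; active means reduced radioligand binding relative to DMSO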
# Outline: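 Radioligand competition binding using guinea pig cerebellum membrane fraction; 2 h exposure; filter radiodetection. Single concentration 25 uM (duplicate), follow-up concentration-response for actives.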
# [6] = target: human Serotonin, 5-Hydroxytryptamine Receptor 6 (5HT6), HTR6 (gene 3362) (UniProt P50406); assay: NVS_GPCR_h5HT6: NovaScreen (NVS) G Protein-Coupled Receptor Assay for human Serotonin, 5-Hydroxytryptamine Receptor 6 (5HT6) (AID 2283253)
# Outline: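 Filter scintillation counting of radioligand displacement from HEK293-expressed 5HT6, 1 hour post-dose, with loss of signal relative to DMSO. Single 25 uM duplicates first, with concentration series for confirmation.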
# [7] = target: human Adenosine A1 Receptor (AdoRA1), ADORA1 (gene 134) (UniProt P30542); assay: NVS_GPCR_hAdoRA1: NovaScreen (NVS) G Protein-Coupled Receptor Assay for human Adenosine A1 Receptor (AdoRA1) (AID 2283254)
# Outline: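 Hum. cortical membranes + radioligand, cmpd 1 h; filtration, scintillation count. Readout = decrease vs DMSO. Primary 25 uM dup; hits → conc. series.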
# [8] = target: human Serotonin, 5-Hydroxytryptamine Receptor 7 (5HT7), HTR7 (gene 3363) (UniProt P34969); assay: NVS_GPCR_h5HT7: NovaScreen (NVS) G Protein-Coupled Receptor Assay for human Serotonin, 5-Hydroxytryptamine Receptor 7 (5HT7) (AID 2283255);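 further: hits reduce specific radioligand binding relative to DMSO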
# Outline: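 Filter-bound radioactivity counted after 1 h, with loss of specific radioligand binding fitted against DMSO. Membrane protein came from CHO cells expressing human 5HT7. Chemicals were tested first at 25 uM in duplicate, then in concentration series if active.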
# [9] = target: human Adenosine A2a Receptor (AdoRA2a), ADORA2A (gene 135) (UniProt P29274); assay: NVS_GPCR_hAdoRA2a: NovaScreen (NVS) G Protein-Coupled Receptor Assay for human Adenosine A2a Receptor (AdoRA2a) (AID 2283256)
# Outline: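 HEK293-derived receptor preparation, radioligand displacement, 1.5 h, filtration + scintillation read. Loss of bound signal scored vs DMSO. Single-point 25 uM in duplicate first, then concentration-response for actives.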
# [10] = target: human Adrenergic, Beta 1 Receptor (Adrb1), ADRB1 (gene 153) (UniProt P08588); assay: NVS_GPCR_hAdrb1: NovaScreen (NVS) G Protein-Coupled Receptor Assay for human Adrenergic, Beta 1 Receptor (Adrb1) (AID 2283258)
# Outline: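 Membranes/protein extracted from human neuroepithelioma cells, radioligand competition binding read by filtration and scintillation 2 h post-dose. Single 25 uM duplicate screen, then concentration-response follow-up; DMSO as negative control.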
# [11] = target: human Adrenergic, Alpha 2c Receptor (Adra2C), ADRA2C (gene 152) (UniProt P18825); assay: NVS_GPCR_hAdra2C: NovaScreen (NVS) G Protein-Coupled Receptor Assay for human Adrenergic, Alpha 2c Receptor (Adra2C) (AID 2283259)
# Outline: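 Screened first in duplicate at 25 uM, with actives then run as concentration series. Membranes from Sf9 cells were exposed for 1 h, and displacement of radioligand was counted after filtration, using DMSO as baseline.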
# [12] = target: Beta-2 adrenergic receptor (Homo sapiens) (UniProt P07550); assay: NVS_GPCR_hAdrb2: NovaScreen (NVS) G Protein-Coupled Receptor Assay for human Adrenergic, Beta 2 Receptor (Adrb2) (AID 2283261)
# Outline: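 Compounds screened in duplicate at 25 uM, then actives in concentration series. Human beta-2 receptor from CHO material, cell-free; radioligand displacement after 1 h measured by filtration and scintillation against DMSO baseline.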
# [13] = target: human Adrenergic, Beta 3 Receptor (Adrb3), ADRB3 (gene 155) (UniProt P13945); assay: NVS_GPCR_hAdrb3: NovaScreen (NVS) G Protein-Coupled Receptor Assay for human Adrenergic, Beta 3 Receptor (Adrb3) (AID 2283262)
# Outline: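 A cell-free filter binding assay read by scintillation counting, with displacement of a specific radioligand measured after 1 hour. The receptor source was SK-N-MC extracts (cells pretreated with isoproterenol and 8-bromo-cAMP). Compounds were first tested at 25 uM in duplicate and then in concentration series.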
# [14] = target: Type-1 angiotensin II receptor (Homo sapiens) (UniProt P30556); assay: NVS_GPCR_hAT1: NovaScreen (NVS) G Protein-Coupled Receptor Assay for human Angiotensin II receptor type 1 (AT1) (AID 2283263)
# Outline: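 Hits from a 25 uM duplicate screen (threshold e.g. 30% inhibition) were run in concentration-response with 50 uM top concentration. Displacement of specific radioligand from KAN-TS membrane preparations measured after 3 h by filter scintillation, DMSO as baseline.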
# [15] = target: human Dopamine Receptor D4.4 (DRD4.4), DRD4 (gene 1815) (UniProt P21917); assay: NVS_GPCR_hDRD4.4: NovaScreen (NVS) G Protein-Coupled Receptor Assay for human Dopamine Receptor D4.4 (DRD4.4) (AID 2283264)
# Outline: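 Filter-binding assay with a tritiated or iodinated ligand, cell-free receptor prepared from CHO, 1 hour. Loss of bound radioactivity versus DMSO; single 25 uM duplicate screen, then concentration-response for actives.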
# [16] = test system: rat Monoamine Oxidase, MAO-A, Central (MAOAC), gene 29253; assay: NVS_ENZ_rMAOAC: NovaScreen (NVS) Enzymatic Assay for rat Monoamine Oxidase, MAO-A, Central (MAOAC) (AID 2283243);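 further: potency refers to inhibition seen as signal drop below DMSO baseline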
# Outline: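 Lysate-based radiometric enzyme assay using rat brain tissue; 1.5 h treatment; 25 uM single-point duplicate screen, concentration-response follow-up; loss of signal versus DMSO.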
# [17] = NVS_GPCR_bNPY_NonSelective: NovaScreen (NVS) G Protein-Coupled Receptor Assay for bovine Neuropeptide Y (NPY) Receptor, Non-selective Binding (AID 2283245)
# Outline: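 Displacement of radioligand from bovine hippocampal membrane receptors, read by filtration and scintillation counting after 1 hour. Concentration-response to a top of 50 uM followed a 25 uM duplicate primary screen. Loss of signal versus DMSO.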
# [18] = target: rat Monoamine Oxidase, MAO-B, Peripheral (MAOBP), Maob (gene 25750) (UniProt P19643); assay: NVS_ENZ_rMAOBP: NovaScreen (NVS) Enzymatic Assay for rat Monoamine Oxidase, MAO-B, Peripheral (MAOBP) (AID 2283242)
# Protocol: NVS_ENZ_rMAOBP is a biochemical, single-readout assay that uses extracted gene-proteins from Rat brain in a tissue-based cell-free assay. Measurements were taken 1.17 hours after chemical dosing in a 96-well plate.NVS_ENZ_rMAOBP is one of one assay component(s) measured or calculated from the NVS_ENZ_rMAOBP assay. It is designed to make measurements of enzyme activity, a form of enzyme reporter, as detected with scintillation counting signals by Lysate-based radiodetection technology.Data from the assay component NVS_ENZ_rMAOBP was analyzed into 1 assay endpoint. This assay endpoint, NVS_ENZ_rMAOBP, was analyzed in the positive analysis fitting direction relative to DMSO as the negative control and baseline of activity. Using a type of enzyme reporter, loss-of-signal activity can be used to understand changes in the enzymatic activity as they relate to the gene Maob. Furthermore, this assay endpoint can be referred to as a primary readout, because this assay has produced multiple assay endpoints where this one serves a enzymatic activity function. To generalize the intended target to other relatable targets, this assay endpoint is annotated to the oxidoreductase intended target family, where the subfamily is monoamine oxidase.
# Binding assays used specific radioligands (tritiated, iodinated) with non-radioactive competitive displacement ligands in agonist or antagonist protocols (as indicated) and various reference compounds and inhibitors to titrate specific binding to receptors and transporters. Most enzyme assays (CYPs, kinases, phosphatases, proteases, HDACs) used recombinant protein and specific substrates (fluorescence mostly, some colorimetric and radioactive) and inhibitors, followed by a biochemical separation of substrate and product. All assays for the biochemical HTS were initially run in duplicate at a single concentration (10 uM for CYP450 assays and 25 uM for all others). Assay-chemical combinations meeting a pre-defined threshold (e.g., 30% inhibition and other criteria defined below) were then run in singleton concentration-response format with maximum concentration of 20 uM for CYPs and 50 uM for all others. Each assay was run with positive and negative controls, and concurrent controls on every plate. The follow-up (secondary) screen tested active chemical-pairs in concentration series, as well as a few additional assays not tested in the primary screen, some selected negative inactives, and several cases re-run in the concentration series for confirmatory purposes.
# [19] = target: Adenosine receptor A1 (Bos taurus) (UniProt P28190); assay: NVS_GPCR_bAdoR_NonSelective: NovaScreen (NVS) G Protein-Coupled Receptor Assay for bovine Adenosine Receptor (AdoR), Non-selective Binding (AID 2283244)
# Outline: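 Cell-free binding with membranes from bovine striatum: radioligand displaced by test chemical, read after 1 h by filtration and scintillation. Single-point 25 uM duplicate primary, 50 uM top concentration in follow-up curves, DMSO baseline.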
# [20] = target: guinea pig Leukotriene D4 Receptor (LTD4), CYSLTR1 (gene 100135514) (UniProt Q2NNR5); assay: NVS_GPCR_gLTD4: NovaScreen (NVS) G Protein-Coupled Receptor Assay for guinea pig Leukotriene D4 Receptor (LTD4) (AID 2283248)
# Outline: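 Guinea pig lung membrane preparation; bound radioligand measured by filter scintillation after 1 h, loss of signal versus DMSO marking displacement. Compounds tested at 25 uM in duplicate, hits retested to max 50 uM.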
# guinea pig Opioid, Kappa 1 Receptor (OpiateK), OPRK1 (gene 100135587), sequence (P41144 whole entry, looked up): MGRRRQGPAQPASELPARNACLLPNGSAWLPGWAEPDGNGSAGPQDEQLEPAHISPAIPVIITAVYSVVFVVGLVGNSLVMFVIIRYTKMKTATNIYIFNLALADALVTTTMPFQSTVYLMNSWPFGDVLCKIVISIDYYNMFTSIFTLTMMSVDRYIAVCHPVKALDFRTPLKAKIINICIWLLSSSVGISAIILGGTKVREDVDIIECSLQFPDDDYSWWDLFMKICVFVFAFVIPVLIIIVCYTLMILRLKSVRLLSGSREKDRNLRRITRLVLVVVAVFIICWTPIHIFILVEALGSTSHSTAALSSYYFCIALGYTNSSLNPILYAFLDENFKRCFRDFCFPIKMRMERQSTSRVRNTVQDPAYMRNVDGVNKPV
# human Adenosine A2a Receptor (AdoRA2a), ADORA2A (gene 135), sequence (P29274 whole entry, looked up): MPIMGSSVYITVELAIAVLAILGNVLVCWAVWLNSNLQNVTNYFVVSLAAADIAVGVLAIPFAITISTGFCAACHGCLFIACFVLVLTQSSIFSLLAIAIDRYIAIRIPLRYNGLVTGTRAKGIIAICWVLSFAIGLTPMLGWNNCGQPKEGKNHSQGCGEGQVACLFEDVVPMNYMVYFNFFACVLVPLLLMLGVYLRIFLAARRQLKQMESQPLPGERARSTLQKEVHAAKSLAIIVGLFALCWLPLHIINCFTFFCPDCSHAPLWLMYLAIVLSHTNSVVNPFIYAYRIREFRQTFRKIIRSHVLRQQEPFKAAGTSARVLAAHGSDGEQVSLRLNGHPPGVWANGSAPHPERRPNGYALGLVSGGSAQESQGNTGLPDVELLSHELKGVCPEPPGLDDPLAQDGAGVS
# human Adenosine A1 Receptor (AdoRA1), ADORA1 (gene 134), sequence (P30542 whole entry, looked up): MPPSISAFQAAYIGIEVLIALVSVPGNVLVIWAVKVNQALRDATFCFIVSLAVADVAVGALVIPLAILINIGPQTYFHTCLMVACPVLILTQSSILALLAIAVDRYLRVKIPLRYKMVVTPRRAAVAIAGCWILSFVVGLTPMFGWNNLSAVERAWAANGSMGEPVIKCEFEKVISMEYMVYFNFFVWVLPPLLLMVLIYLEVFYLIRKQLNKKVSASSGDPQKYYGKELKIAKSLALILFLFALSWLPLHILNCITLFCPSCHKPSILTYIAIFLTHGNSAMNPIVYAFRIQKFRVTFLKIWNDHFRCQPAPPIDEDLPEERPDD
# human Adrenergic, Alpha 2c Receptor (Adra2C), ADRA2C (gene 152), sequence (P18825 whole entry, looked up): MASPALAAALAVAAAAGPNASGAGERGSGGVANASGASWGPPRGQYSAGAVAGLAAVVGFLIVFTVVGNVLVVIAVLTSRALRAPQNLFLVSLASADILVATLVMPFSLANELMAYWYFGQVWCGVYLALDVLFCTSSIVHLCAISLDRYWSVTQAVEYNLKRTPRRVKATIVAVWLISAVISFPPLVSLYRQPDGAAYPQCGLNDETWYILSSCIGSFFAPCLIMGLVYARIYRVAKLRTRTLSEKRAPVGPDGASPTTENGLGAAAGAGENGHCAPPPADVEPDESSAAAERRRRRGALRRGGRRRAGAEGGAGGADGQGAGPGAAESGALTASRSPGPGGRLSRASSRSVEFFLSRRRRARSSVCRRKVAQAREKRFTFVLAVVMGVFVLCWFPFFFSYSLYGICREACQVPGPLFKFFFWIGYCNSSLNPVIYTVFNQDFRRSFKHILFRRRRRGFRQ
# human Serotonin, 5-Hydroxytryptamine Receptor 5A (5HT5A), HTR5A (gene 3361), sequence (P47898 whole entry, looked up): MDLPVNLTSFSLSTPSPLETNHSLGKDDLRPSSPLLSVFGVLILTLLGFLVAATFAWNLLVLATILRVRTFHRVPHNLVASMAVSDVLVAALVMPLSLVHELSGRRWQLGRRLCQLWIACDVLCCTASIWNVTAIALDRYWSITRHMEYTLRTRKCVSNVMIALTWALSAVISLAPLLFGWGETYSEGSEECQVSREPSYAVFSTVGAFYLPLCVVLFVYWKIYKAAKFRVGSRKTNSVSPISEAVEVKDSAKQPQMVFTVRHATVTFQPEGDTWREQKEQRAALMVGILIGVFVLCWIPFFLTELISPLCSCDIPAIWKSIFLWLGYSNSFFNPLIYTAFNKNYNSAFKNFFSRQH
# Adenosine receptor A1 (Bos taurus), sequence (P28190 whole entry, looked up): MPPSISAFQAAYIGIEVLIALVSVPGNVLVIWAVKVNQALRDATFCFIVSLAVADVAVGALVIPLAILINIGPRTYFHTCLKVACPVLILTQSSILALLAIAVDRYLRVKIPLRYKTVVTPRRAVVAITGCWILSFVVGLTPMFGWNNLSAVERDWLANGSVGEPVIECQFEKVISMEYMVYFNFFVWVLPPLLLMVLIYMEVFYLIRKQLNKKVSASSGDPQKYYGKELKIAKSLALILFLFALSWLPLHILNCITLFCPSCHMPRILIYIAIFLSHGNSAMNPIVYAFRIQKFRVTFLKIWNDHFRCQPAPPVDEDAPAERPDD
# human Serotonin, 5-Hydroxytryptamine Receptor 7 (5HT7), HTR7 (gene 3363), sequence (P34969 whole entry, looked up): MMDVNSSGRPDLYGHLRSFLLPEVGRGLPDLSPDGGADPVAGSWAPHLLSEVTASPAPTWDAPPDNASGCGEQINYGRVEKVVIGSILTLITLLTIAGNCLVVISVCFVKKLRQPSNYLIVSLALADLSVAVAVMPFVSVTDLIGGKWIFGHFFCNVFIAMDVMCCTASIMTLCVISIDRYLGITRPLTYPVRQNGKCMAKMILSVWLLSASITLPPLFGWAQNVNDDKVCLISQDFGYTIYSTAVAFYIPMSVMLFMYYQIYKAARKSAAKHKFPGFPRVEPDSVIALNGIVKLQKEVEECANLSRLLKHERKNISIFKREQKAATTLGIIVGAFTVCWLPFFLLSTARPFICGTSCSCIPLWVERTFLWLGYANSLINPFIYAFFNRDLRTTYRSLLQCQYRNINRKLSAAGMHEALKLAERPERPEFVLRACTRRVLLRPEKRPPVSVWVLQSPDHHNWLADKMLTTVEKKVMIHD
# human Adrenergic, Beta 1 Receptor (Adrb1), ADRB1 (gene 153), sequence (P08588 whole entry, looked up): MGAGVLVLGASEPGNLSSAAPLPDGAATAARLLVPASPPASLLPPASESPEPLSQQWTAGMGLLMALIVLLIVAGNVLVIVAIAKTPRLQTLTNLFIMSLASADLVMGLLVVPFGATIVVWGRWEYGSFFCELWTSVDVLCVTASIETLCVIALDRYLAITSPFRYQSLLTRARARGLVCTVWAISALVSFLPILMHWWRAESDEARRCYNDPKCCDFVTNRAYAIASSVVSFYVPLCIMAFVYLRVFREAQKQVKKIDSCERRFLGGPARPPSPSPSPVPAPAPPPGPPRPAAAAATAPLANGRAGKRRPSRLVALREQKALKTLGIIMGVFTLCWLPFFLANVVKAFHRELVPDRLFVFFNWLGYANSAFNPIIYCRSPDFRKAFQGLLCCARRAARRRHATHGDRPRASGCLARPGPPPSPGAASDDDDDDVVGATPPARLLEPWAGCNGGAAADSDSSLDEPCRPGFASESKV
# human Serotonin, 5-Hydroxytryptamine Receptor 2A (5HT2A), HTR2A (gene 3356), sequence (P28223 whole entry, looked up): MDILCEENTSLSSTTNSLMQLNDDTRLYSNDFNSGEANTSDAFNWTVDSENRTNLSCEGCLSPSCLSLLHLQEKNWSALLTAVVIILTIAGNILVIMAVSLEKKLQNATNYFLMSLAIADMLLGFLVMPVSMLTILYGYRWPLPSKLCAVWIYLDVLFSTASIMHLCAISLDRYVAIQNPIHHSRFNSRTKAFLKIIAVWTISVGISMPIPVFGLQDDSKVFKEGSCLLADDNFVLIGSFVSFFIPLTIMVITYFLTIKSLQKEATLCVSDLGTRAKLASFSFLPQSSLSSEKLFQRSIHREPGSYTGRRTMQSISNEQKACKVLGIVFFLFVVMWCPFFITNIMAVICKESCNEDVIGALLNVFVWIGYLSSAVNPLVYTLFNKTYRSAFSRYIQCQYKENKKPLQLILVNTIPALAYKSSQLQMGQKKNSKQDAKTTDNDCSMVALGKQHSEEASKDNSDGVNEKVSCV
# Beta-2 adrenergic receptor (Homo sapiens), sequence (P07550 whole entry, looked up): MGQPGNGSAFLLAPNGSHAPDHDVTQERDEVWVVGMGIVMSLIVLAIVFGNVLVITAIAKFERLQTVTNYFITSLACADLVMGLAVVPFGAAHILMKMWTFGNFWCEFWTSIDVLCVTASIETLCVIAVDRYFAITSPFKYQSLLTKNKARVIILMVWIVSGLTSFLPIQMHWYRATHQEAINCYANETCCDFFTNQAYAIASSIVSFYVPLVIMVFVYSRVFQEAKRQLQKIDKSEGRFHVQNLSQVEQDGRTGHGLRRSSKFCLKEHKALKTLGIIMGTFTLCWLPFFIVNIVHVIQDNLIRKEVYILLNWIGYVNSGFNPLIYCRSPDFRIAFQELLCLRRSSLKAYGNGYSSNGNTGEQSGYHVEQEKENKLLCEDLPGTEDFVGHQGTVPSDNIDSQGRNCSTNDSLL
# human Dopamine Receptor D4.4 (DRD4.4), DRD4 (gene 1815), sequence (P21917 whole entry, looked up): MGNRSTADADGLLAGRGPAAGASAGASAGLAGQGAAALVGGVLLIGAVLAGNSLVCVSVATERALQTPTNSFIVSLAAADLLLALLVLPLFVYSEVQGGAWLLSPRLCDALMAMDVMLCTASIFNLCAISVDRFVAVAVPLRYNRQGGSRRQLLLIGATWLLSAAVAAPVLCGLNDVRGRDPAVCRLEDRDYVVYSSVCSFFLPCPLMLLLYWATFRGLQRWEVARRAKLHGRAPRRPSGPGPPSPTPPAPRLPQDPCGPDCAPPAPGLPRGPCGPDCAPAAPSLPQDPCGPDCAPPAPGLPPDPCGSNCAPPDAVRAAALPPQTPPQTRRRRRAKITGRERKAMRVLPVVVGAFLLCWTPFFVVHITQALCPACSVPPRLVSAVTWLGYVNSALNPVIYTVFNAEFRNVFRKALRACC
# human Adrenergic, Beta 3 Receptor (Adrb3), ADRB3 (gene 155), sequence (P13945 whole entry, looked up): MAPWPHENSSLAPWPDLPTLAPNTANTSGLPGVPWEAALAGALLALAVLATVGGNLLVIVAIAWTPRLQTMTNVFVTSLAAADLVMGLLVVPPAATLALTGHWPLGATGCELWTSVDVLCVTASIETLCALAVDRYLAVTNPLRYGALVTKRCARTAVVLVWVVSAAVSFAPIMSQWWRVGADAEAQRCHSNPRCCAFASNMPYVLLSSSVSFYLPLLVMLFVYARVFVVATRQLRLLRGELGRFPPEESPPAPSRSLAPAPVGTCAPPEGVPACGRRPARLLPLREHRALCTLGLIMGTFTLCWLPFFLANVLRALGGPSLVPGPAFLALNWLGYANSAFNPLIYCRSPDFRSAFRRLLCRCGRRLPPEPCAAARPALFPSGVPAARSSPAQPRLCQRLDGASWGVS
compound,measurement,setting,value
Oc1ccc(C(c2ccc(O)cc2)(C(F)(F)F)C(F)(F)F)cc1,AC50,[1],0.436 µM (active)
same,AC50,[2],10.4 µM (active)
same,AC50,[3],13.6 µM (active)
same,AC50,[4],8.39 µM (active)
same,AC50,[5],14 µM (active)
same,AC50,[6],0.352 µM (active)
same,AC50,[7],16.6 µM (active)
same,AC50,[8],5.73 µM (active)
same,AC50,[9],25 µM (active)
same,AC50,[10],19.3 µM (active)
same,AC50,[11],10.7 µM (active)
same,AC50,[12],25 µM (active)
same,outcome,[13],inactive
same,outcome,[14],inactive
same,AC50,[15],14.1 µM (active)
CCCN(CCC)N=O,outcome,[10],inactive
CCCCCCCCCC[N+](C)(C)CCCCCCCCCC,AC50,[16],34 µM (active)
same,AC50,[17],22.5 µM (active)
same,AC50,[2],5 µM (active)
same,AC50,[3],25 µM (active)
same,AC50,[4],9.63 µM (active)
same,AC50,[6],13.9 µM (active)
same,AC50,[8],5.73 µM (active)
same,AC50,[10],5.34 µM (active)
same,AC50,[11],3.53 µM (active)
same,AC50,[12],17.5 µM (active)
same,AC50,[13],7.1 µM (active)
same,AC50,[15],25 µM (active)
Cc1cc2c3c(c1)C(c1ccccc1)=N[C@@H](NC(=O)c1ccncc1)C(=O)N3CC2,outcome,[7],inactive
same,AC50,[8],25 µM (active)
CC(C)(O)C(=O)Nc1ccc([N+](=O)[O-])c(C(F)(F)F)c1,outcome,[18],inactive
same,outcome,[5],inactive
Cc1cccc(C)c1N,outcome,[2],inactive
CN(C)c1nc(=O)n(C2CCCCC2)c(=O)n1C,outcome,[12],inactive
C[C@]12CCC(=O)C=C1CC[C@@H]1[C@@H]2CC[C@]2(C)C(=O)CC[C@@H]12,outcome,[5],inactive
same,outcome,[8],inactive
NS(=O)(=O)C(F)(F)C(F)(F)C(F)(F)C(F)(F)C(F)(F)C(F)(F)C(F)(F)C(F)(F)F,AC50,[19],13.1 µM (active)
O=S(=O)(O)C(F)(F)C(F)(F)C(F)(F)C(F)(F)F,AC50,[1],12.2 µM (active)
Cc1ccccc1O,outcome,[19],inactive
CCNc1nc(NC(C)C)nc(SC)n1,AC50,[19],13.4 µM (active)
same,AC50,[7],13.7 µM (active)
same,AC50,[9],10 µM (active)
CO/C=C(/C(=O)OC)c1ccccc1COc1cccc(C(F)(F)F)n1,outcome,[17],inactive
CCC(C)c1cc([N+](=O)[O-])cc([N+](=O)[O-])c1O (stereo not given),outcome,[1],inactive
O=C(O)C(F)(F)C(F)(F)C(F)(F)C(F)(F)C(F)(F)C(F)(F)C(F)(F)C(F)(F)F,AC50,[1],25 µM (active)
same,outcome,[20],inactive
same,AC50,[4],17.7 µM (active)
same,AC50,[9],10.6 µM (active)
same,AC50,[11],25 µM (active)
CCCCCCCCOC(=O)c1ccccc1C(=O)OCCCCCCCC,outcome,[10],inactive
COc1ccc(O)c(C(C)(C)C)c1,outcome,[4],inactive
same,AC50,[6],25 µM (active)
same,outcome,[8],inactive
same,outcome,[15],inactive
CCSC(=O)N(CC)C1CCCCC1,AC50,[18],32.8 µM (active)
